This is an account of results in PubChem BioAssay (NCATS).

Experiment [1] is described as follows: qHTS profiling for inhibitors of Plasmodium falciparum (3D7) proliferation (AID 743322).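 Also: infected erythrocytes exposed to compound for 72 h before lysis; 100% = DMSO vehicle wells and 0% = 0.29 µM artemisinin.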 The following applies: P. falciparum 3D7 proliferation; at 28.7 µM (top of the series) unless noted. The procedure, abridged:
(§1)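 Erythrocytes infected with P. falciparum (0.3% parasitemia, 2.5% hematocrit) incubated with compounds 72 h at 37 C, 5% CO2. Lysis with saponin/Triton buffer containing SYBR Green I, overnight at room temperature in the dark; DNA fluorescence (485/535 nm) normalised to 0.29 uM artemisinin and DMSO.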
(qHTS replaces the single test concentration by a dilution series.)

Experiment [2] in a line: qHTS profiling for inhibitors of Plasmodium falciparum (DD2) proliferation (AID 743323; call rule not given here). The following applies: lower = more inhibition; at 28.7 µM (top of the series) unless noted. The procedure, abridged: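 Parasite proliferation measured via DNA-dye fluorescence, as uninfected erythrocytes lack DNA. Cultures at 0.3% parasitemia and 2.5% hematocrit incubated 72 h with compound; signal scaled between vehicle and 0.29 uM artemisinin wells.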

The nature of experiment [3]: qHTS profiling of the MIPE4 collection as inhibitors of Plasmodium falciparum (3D7) proliferation (AID 743344; call rule not given here). The following applies: P. falciparum 3D7 in erythrocytes, SYBR Green DNA fluorescence, 72 h. The procedure, abridged: as §1
Experiment [4] in a line: qHTS profiling of the MIPE4 collection as inhibitors of Plasmodium falciparum (DD2) proliferation (AID 743345; call rule not given here). Conditions: P. falciparum Dd2 in erythrocytes, SYBR Green DNA, 72 h. The procedure, abridged:
as §1

The nature of experiment [5]: qHTS profiling of the MIPE4 collection as inhibitors of Plasmodium falciparum (DD2) proliferation (Rep 2) (AID 743346; call rule not given here). The following applies: P. falciparum Dd2 in erythrocytes, SYBR Green DNA, 72 h. The procedure, abridged:
as §1

A short description of experiment [6]: qHTS profiling of the MIPE4 collection as inhibitors of Plasmodium falciparum (HB3) proliferation (AID 743347; call rule not given here;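 also: plate controls were DMSO vehicle wells for no effect and artemisinin wells for full effect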). The following applies: P. falciparum HB3 in erythrocytes, SYBR Green DNA, 72 h. The procedure, abridged: as §1
The nature of experiment [7]: High-throughput drug toxicity screening in the BPDCN cell line Gen2.2 (AID 1224824; call rule not given here;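 also: cells exposed to compounds for 48 h before reading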). Conditions: Gen2.2 BPDCN cells; at 45.8 µM (top of the series) unless noted. The procedure, abridged: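 Gen2.2 cells (500/well) in phenol red-free RPMI with 10% FBS were exposed to compounds for 48 h at 37 °C, 5% CO2. Viability was read by CellTiter-Glo luminescence and normalized to DMSO (100%) and 9.2 uM bortezomib (0%).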

Experiment [8] can be described thus: High-throughput drug toxicity screening in the BPDCN cell line Cal-1 (AID 1224825; call rule not given here). The following applies: Cal-1 BPDCN cell viability, qHTS; at 45.8 µM (top of the series) unless noted. The gist of the method: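 500 Cal-1 cells/well, RPMI + glutamine + 10% FBS (phenol red-free); cpd added by pin tool; 48 h, 37C, 5% CO2; CTG 15 min RT, lumi read. Normalised: DMSO 100%, bortezomib 9.2 uM 0%.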

Experiment [9] in a line: qHTS assay for measurement of the activity of small molecule inhibitors on Zika virus induced Caspase-3 activity in human iPSC derived neural progenitor cells (hNPCs) (AID 1224857). Also: % of control where 0% means no effect; nearly all actives have a fitted effect of over 65% in size. The gist of the method: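 Quantitative HTS format: human iPSC neural progenitors, 1 h compound pretreatment, ZIKV 2 FFU/cell for 6 h at 37 C. Percent inhibition derived from luminescent caspase-3/7 signal between uninfected and infected controls.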

Experiment [10] is described as follows: qHTS assay for measurement of the activity of small molecule inhibitors on Zika virus induced Caspase-3 activity in human astrocytoma cells (AID 1224859).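 Also: plate controls were ZIKV-infected untreated cells for no effect and uninfected cells for full effect.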 The procedure, abridged: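 Readout is luminescence from Caspase-Glo 3/7 added after a 6 h ZIKV infection (2 FFU/cell) of compound-pretreated (1 h) SNB-19 cells; data expressed as % inhibition versus uninfected and infected wells.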

Experiment [11] is described as follows: qHTS Screen of the MIPE 4.0 Collection Against Ewings Sarcoma (RDES) (AID 1259252). Also: nearly all actives have a fitted effect of over 35% in size. Also: potency is read from the fitted curve at half-maximal effect. The gist of the method:
(§2)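 CellTiter-Glo luminescence after 48 h compound exposure (titration) gave viability; percent activity used DMSO-treated cells as no inhibition and medium-only wells as full inhibition. Cells grown in RPMI/5% FBS, dosed 4 h post-seeding.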

Experiment [12] in a line: qHTS Screen of the MIPE 4.0 Collection Against Ewings Sarcoma (EW8) (AID 1259255). Also: nearly all actives have a fitted effect of over 35% in size. Also: potency is read from the fitted curve at half-maximal effect.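 As to viability: 100% = DMSO-treated cells and 0% = medium-only wells without cells.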 The procedure, abridged: as §2
Experiment [13] concerns the target T1, Hexokinase-4 (Homo sapiens) + Glucokinase regulatory protein (Homo sapiens) (UniProt P35557+Q14397). Nature of the experiment: qHTS assay for inhibitors of recombinant human GCK-GKRP interaction: Diaphorase-coupled assay (AID 743205). The gist of the method: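 GST-GCK (10 nM) with FLAG-GKRP (10 nM), 5 mM glucose and 0.4 mM ATP in pH 7.6 Hepes; compounds preincubated 20 min with substrate. G6PDH/diaphorase coupling converts resazurin to resorufin, read kinetically (ex 525/em 590 nm) for 30 min.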

Experiment [14] concerns the target T1, Hexokinase-4 (Homo sapiens) + Glucokinase regulatory protein (Homo sapiens). As to the kind of experiment: qHTS assay for inhibitors of recombinant human GCK-GKRP interaction: ADP-Glo assay (AID 743206).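 Also: plate controls were DMSO plus enzyme for no effect and no enzyme for full effect.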 The gist of the method:
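GST-GCK and FLAG-GKRP (15 nM each in the dispensed mix, with 2 uM S6P) react with 0.4 mM ATP and 5 mM glucose (final) in Hepes pH 7.6 for 60 min at room temperature. ADP is measured by ADP-Glo luminescence.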

Experiment [15] shares this target. As to the kind of experiment: qHTS assay for inhibitors of recombinant human GCK-GKRP interaction: HTRF assay (AID 743207).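 Also: 0% = DMSO with GCK present and -100% = DMSO wells lacking GCK.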 The gist of the method:
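GST-GCK and FLAG-GKRP (5 nM each) were combined with 2 uM S6P in pH 7.1 Hepes/MgCl2/KCl/DTT buffer, then compound and anti-FLAG XL665/anti-GST K antibodies were added. After 60 min at room temperature, HTRF 665/615 nm emission was read.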

Experiment [16] can be described thus: qHTS Assay for Identifying Gametocytocidal Compounds (AID 743244).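 Also: % is scaled to controls: 0 for no effect and ±100 for the full control effect; actives lower the fluorescent signal which means gametocytes are killed.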 The following applies: P. falciparum 3D7 stage III-V gametocytes, alamarBlue, 72 h; max response: stronger effect = lower value. The procedure, abridged:
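A resazurin-based viability read-out was applied to mature P. falciparum gametocytes: 72 h compound treatment, then 24 h dye incubation, with falling fluorescence signalling gametocytocidal effect.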

The mark [17] stands for this setting: at 28.5 µM (top of the series) unless noted.

Structures are written as SMILES. Results filed as inconclusive are left out. Activity calls are given as the source filed them. Unless noted, calls follow the shape of the dose curve; as a rule, active = well fitted curve in the direction sought with a large enough effect; inconclusive = small, poorly fitted or top-dose-only effect, or another doubt; inactive = no such curve, though single readings can be large; an effect the other way counts as inactive or inconclusive.

T1 sequence (P35557 whole entry, looked up): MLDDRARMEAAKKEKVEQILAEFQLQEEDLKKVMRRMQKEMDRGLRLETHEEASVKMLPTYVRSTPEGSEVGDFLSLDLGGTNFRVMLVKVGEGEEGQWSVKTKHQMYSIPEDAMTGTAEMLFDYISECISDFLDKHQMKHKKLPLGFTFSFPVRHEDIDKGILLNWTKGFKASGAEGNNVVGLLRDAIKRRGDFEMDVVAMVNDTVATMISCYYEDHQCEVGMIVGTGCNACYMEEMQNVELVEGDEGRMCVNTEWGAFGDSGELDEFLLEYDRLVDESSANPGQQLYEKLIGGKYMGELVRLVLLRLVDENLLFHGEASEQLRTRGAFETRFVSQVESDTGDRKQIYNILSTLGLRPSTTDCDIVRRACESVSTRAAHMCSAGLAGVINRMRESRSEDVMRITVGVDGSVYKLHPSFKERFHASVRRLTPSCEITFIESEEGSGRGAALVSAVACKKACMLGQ
T1 sequence (Q14397 whole entry, looked up): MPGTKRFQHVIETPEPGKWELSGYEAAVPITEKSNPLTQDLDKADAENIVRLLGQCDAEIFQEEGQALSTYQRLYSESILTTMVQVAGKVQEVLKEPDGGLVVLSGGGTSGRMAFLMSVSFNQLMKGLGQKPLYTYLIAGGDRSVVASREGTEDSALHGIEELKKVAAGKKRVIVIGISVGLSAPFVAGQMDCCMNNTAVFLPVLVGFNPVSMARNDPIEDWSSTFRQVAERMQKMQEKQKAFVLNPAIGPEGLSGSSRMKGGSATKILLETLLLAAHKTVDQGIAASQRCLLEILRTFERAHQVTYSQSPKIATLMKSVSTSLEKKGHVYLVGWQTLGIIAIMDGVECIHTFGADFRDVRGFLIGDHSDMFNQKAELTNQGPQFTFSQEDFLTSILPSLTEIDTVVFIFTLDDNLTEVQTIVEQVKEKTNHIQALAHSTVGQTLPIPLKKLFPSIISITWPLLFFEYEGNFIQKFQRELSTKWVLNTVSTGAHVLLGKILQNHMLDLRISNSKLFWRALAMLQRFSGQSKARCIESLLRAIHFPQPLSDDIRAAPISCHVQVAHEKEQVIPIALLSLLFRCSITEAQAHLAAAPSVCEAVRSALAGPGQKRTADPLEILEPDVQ

On to `CCCCN(CCCC)CCC(O)c1cc2c(Cl)cc(Cl)cc2c2cc(C(F)(F)F)ccc12` (stereo not drawn), for which the remaining parasite growth % (stronger effect = lower value) in experiment [1] is -0.286% [at 9.63 µM]. Also, the activity, percent of control in [2] is 0.468% [at 9.63 µM]. In addition, the parasite growth, % of DMSO control in [3] (at 9.64 µM (top of the series)) came out at 7.84%; in experiment [3] (at 28.5 µM (top of the series)), 7.96%. Further, the results for the parasite growth remaining, % of DMSO control (lower = more inhibition) in experiment [4] (at 9.64 µM (top of the series)) and in [4] (at 28.5 µM (top of the series)) were 8.22% and 7.14%, respectively. The parasite growth, % of control (lower = inhibition) in experiment [5] (at 9.64 µM (top of the series)) was determined as 11%; in [5] (at 28.5 µM (top of the series)) it was 10.3%. In addition, the growth, % of control came out at 5.69% in experiment [6] (at 9.64 µM (top of the series)) and 7.8% in [6] (at 28.5 µM (top of the series)). The cell viability, % of control (lower = more cytotoxic) in experiment [7] worked out at 34.8%. This compound came in with a viability (% of control) in experiment [8] of 64.8%. Also, the Potency entry in [9], in experiment [10], in [11] and in [12] was “inactive” in each case.
Turning to `O=C(CCc1ccc(O)cc1)c1c(O)cc(O)cc1O`, the result in experiment [13], in experiment [14] and in experiment [15] was inactive. The same compound came in with a parasite growth, % of DMSO control in [3] (setting [17]) of 10.4%. Besides, the parasite growth remaining, % of DMSO control (lower = more inhibition) in experiment [4] (setting [17]) worked out at 96.7%. The compound also showed a parasite growth, % of control (lower = inhibition) in [5] (setting [17]) of 7.72%. In experiment [6] (setting [17]), this compound came in with a growth, % of control of 5.58%. Further, the cell viability, % of control (lower = more cytotoxic) in [7] was determined as 141%. This compound also yielded a viability (% of control) in [8] of 41.1%. For the same compound, the Potency entry in experiment [9] and in experiment [10] was “inactive” in each case. For the same compound, the Potency was 0.166 µM (active) in [11] and 5.9 µM (active) in experiment [12].
As for `CC(=O)O[C@H]1C(=O)[C@@]2(C)C([C@H](OC(=O)c3ccccc3)[C@]3(O)C[C@H](OC(=O)[C@H](O)[C@@H](NC(=O)c4ccccc4)c4ccccc4)C(C)=C1C3(C)C)[C@]1(OC(C)=O)CO[C@@H]1C[C@@H]2O` (stereo partly drawn), the result in experiment [13], in [14] and in [15] was inactive. This compound also came in with a parasite growth, % of DMSO control in experiment [3] (setting [17]) of 5.85%. The same compound displayed a parasite growth remaining, % of DMSO control (lower = more inhibition) in experiment [4] (setting [17]) of 14.4%. Also, the parasite growth, % of control (lower = inhibition) in experiment [5] (setting [17]) is 11.8%. This compound also showed a growth, % of control in experiment [6] (setting [17]) of 4.22%. In addition, the cell viability, % of control (lower = more cytotoxic) in [7] is 17%. The compound further had a viability (% of control) in experiment [8] of 12.8%. The Potency result in experiment [9], in experiment [10], in experiment [11] and in experiment [12] was “inactive” throughout.
With `CC(C)c1nc(CN(C)C(=O)N[C@H](C(=O)N[C@@H](Cc2ccccc2)C[C@H](O)[C@H](Cc2ccccc2)NC(=O)OCc2cncs2)C(C)C)cs1`, the max response in experiment [16] is -4.83% (inactive). Moreover, the parasite growth, % of DMSO control in [3] (setting [17]) was found to be 20.4%. The compound also displayed a parasite growth remaining, % of DMSO control (lower = more inhibition) in [4] (setting [17]) of 66.3%. In [5] (setting [17]), this compound had a parasite growth, % of control (lower = inhibition) of 41.9%. The same compound yielded a growth, % of control in experiment [6] (setting [17]) of 15.5%. Also, the cell viability, % of control (lower = more cytotoxic) in experiment [7] turned out to be 28.1%. The viability (% of control) in [8] stood at 94.9%. For the same compound, the Potency entry in [9], in [10] and in [11] was “inactive” each time. In addition, in experiment [12], the Potency was 16.6 µM (active).
